Screening data (PubChem BioAssay)
Sampled rows, rich in hits. Any-hit rate of the full collection: about 3.5%.
TEAD-YAP block = TEAD-YAP interaction inhibition | HEK-TIYL cells, TEAD-Gal4/YAP UAS-luciferase luminescence | inhibition, % at 9.12 µM | 1.4% of 640,000 active | AID 1259422; in the data active = inhibition above about 32%;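 note: 0% = median of test compound wells and 100% = reference inhibitor wells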
GPR151 ag = activators of human GPR151; PathHunter beta-arrestin GPR151 cells, luminescence; activation, % at 11.2 µM; 1% of 650,000 active; in the data active = activation above about 4.9%;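 note: 0% = median of compound wells and 100% = cells with positive control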
MITF primary = blocks human microphthalmia-associated transcription factor. inhibition, % at 2.6 µM. AID 1259374. AlphaScreen MITF homodimerization, bead proximity signal. O75030. 0.91% of 650,000 active; in the data active = inhibition above about 50%;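 note: 0% = vehicle wells with protein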
Target sequence (O75030 whole entry, looked up): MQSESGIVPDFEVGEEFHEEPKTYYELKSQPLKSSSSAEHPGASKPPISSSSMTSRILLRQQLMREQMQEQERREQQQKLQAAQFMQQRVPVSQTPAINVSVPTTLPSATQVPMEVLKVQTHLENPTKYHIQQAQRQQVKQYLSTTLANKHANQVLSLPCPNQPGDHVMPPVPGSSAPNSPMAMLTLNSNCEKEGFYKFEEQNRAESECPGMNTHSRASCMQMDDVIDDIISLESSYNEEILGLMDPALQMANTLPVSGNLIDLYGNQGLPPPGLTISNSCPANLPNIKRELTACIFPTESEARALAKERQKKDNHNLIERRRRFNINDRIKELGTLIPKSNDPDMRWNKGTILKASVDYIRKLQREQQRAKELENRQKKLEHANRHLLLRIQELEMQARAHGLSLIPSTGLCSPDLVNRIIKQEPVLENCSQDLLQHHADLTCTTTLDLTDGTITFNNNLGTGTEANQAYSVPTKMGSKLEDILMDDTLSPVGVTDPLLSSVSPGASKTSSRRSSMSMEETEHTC
FBW7 act = human FBW7 E3 ligase activation, primary screen | Q969H0 | AlphaScreen FBW7–phospho-cyclin E peptide binding, activator screen | normalized activity (activation), % at 26.1 µM | 0.13% of 650,000 active | AID 1259310; in the data active = normalized activity above about 1.9%;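 note: purified mutant Fbw7 with reduced substrate affinity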
* hit, by the source's call.

SMILES	TEAD-YAP block	GPR151 ag	MITF primary	FBW7 act
NC(=O)c1ccccc1NC(=O)c1ccc(-c2ccccc2)cc1	-18	-1	1	0
O=C(O)CC1(CC(=O)N2CCc3ccccc32)CCCC1	0	-2	-1	0
OCCNc1nc(Nc2ccccc2)nc2c1ncn2-c1ccccc1	50*	-1	7	0
CC(C)[C@@H](CO)Nc1ccc2ncc(-c3ccco3)n2n1	53*	0	-9	0
CCCCOc1ccc(C(=O)NC(=S)Nc2ccccn2)cc1	-50	-2	19	1
CCn1cc(Br)c(C(=O)NC(C)c2ccccc2)n1 (stereo unspecified)	-6	0	0	0
Nc1nc(N2CCc3ccccc3C2)nc2c1ncn2C1CCCCC1	-26	-1	-3	0
NNC(=S)NCCc1ccc(Cl)cc1	13	0	5	0
CC(C)OCCCNC(=O)c1ccc(CN2CCc3ccccc3C2)cc1	11	0	15	2.0*
COc1cc(/C=C(/C#N)C(=O)NCC2CCCO2)ccc1OCc1ccc(C(=O)O)cc1 (stereo unspecified)	-14	2	5	0
COCCNC(=O)/C(C#N)=C/c1c(Oc2ccccc2OC)nc2c(C)cccn2c1=O	34*	1	5	0
COc1ccc(CCNc2nc(Nc3ccc(C(F)(F)F)cc3)nc3c2ncn3-c2ccsc2)cc1	11	1	4	0
COc1ccc(C(=O)Nc2ncc(Cc3ccc(F)cc3)s2)cc1OC	55*	0	10	1
Cc1cc(C)n(C(=C(/C(Cl)=C(/Cl)Br)[N+](=O)[O-])n2nc(C)cc2C)n1	42*	0	14	0
CC(C)C(=O)N1CC[C@@H]2[C@H](CCCN2C(=O)c2cccc(F)c2)C1	11	0	7	0
O=C(CCCn1nnc2ccccc2c1=O)NCc1ccccn1	7	0	7	0
COC(=O)c1ccc(CN2CCN(c3ccccc3)CC2)cc1	-35	1	35	0
COc1cc(C2Nc3ccccc3NC3=C2C(=O)CC(c2ccccc2Cl)C3)cc(Br)c1O (stereo unspecified)	43*	0	4	0
CC1Cc2ccccc2N1S(=O)(=O)c1ccc2c(c1)n(C)c(=O)c(=O)n2C (stereo unspecified)	5	1	0	0
COCCN1CCCc2ccc(NS(=O)(=O)c3ccc(C)c(C)c3)cc21	7	-1	-6	0
Cc1ccc(NC(=O)CN(C)C(=O)COc2ccc(C#N)cc2)cc1	4	0	8	0
Cc1csc(NC(=O)CN2Cc3ccccc3C2=O)n1	0	-1	13	0
COc1ccc(/C=C/c2ccc3ccccc3[n+]2[O-])cc1	72*	-3	3	0
O=C(NCc1ncc(C(F)(F)F)cc1Cl)c1cn2ccsc2n1	2	-1	25	2.0*
Cc1cc(OCC(=O)Nc2ccccn2)ccc1Cl	64*	3	-4	0
SMILES	TEAD-YAP block	GPR151 ag	MITF primary	FBW7 act
Cc1ccc(-c2nc(Nc3ccccc3)s[n+]2CS(=O)(=O)c2ccccc2)cc1	66*	-5	9	0
COc1ccc(Nc2nsc(C(=O)c3ccc(F)cc3)c2N)cc1	44*	-1	-4	0
CCOc1ccc(N2C(=O)NC(=O)/C(=C\c3ccc(O)c(OC)c3)C2=O)cc1	3	1	14	0
CCCc1ccc(S(=O)(=O)Nc2ccc3c(c2)OCC(C)(C)C(=O)N3C)cc1	30	-1	12	0
CCC(Sc1nc2n[nH]c(C)c2c(=N)n1-c1cccc(C)c1)C(=O)N(CC)CC (stereo unspecified)	39*	0	4	0
CC(=O)N(C1=C(NCCO)C(=O)c2ccccc2C1=O)c1cccc(Br)c1	86*	-4	0	0
Cc1sc(NC(=O)Cc2cccs2)nc1-c1ccc2c(c1)CC(C)N2S(C)(=O)=O (stereo unspecified)	52*	2	7	0
OCC1CCCN1c1nc(NCc2nc3ccccc3[nH]2)c2ncn(-c3ccsc3)c2n1 (stereo unspecified)	72*	0	25	0
O=C(Nc1c2c(nn1-c1cccc(Cl)c1)CSC2)c1cccc([N+](=O)[O-])c1	-3	0	-11	0
OCCNc1nccn2c(-c3ccccc3CO)cnc12	-4	0	3	2.1*
Cc1ccc(C)c(Oc2coc3cc(OCCc4ccccc4)ccc3c2=O)c1	5	0	-2	0
CCN(CC)c1ccc(/C=C(/C#N)C(=O)Nc2ccc(O)cc2)cc1	40*	0	17	0
COc1ccc(C2N(c3ccc(F)cc3)C(=O)C3CCCN32)cc1 (stereo unspecified)	4	-1	4	0
COc1ccc(OCC(=O)Nc2ccc(OC)cc2[N+](=O)[O-])cc1	-6	-2	-12	0
CC1=C(C#N)C(c2ccc(C)cc2)C2=C(CC(c3ccccc3)CC2=O)N1 (stereo unspecified)	32*	-1	2	0
O=S(=O)(NCc1ccncc1)c1ccc(Br)cc1Br	32*	1	5	0
COc1ccc(NC(=O)CN(C)S(=O)(=O)c2cccc3cnccc23)cc1OC	42*	0	27	0
Cc1ccc(S(=O)(=O)N/N=C/c2ccccc2O)cc1	2	1	-11	0
CC1CN(CC(O)COc2ccccc2Cl)CC(C)O1 (stereo unspecified)	0	0	-6	0
c1ccc(CNc2nc(Nc3cccnc3)nc3c2ncn3-c2ccsc2)cc1	32	0	12	0
O=c1c(CN2CCN(c3cccc(C(F)(F)F)c3)CC2)coc2ccccc12	62*	0	35	0
Cc1ccc(NC(=O)CSc2nc3ncnc(N)c3[nH]2)cc1C	-1	-1	11	0
Cc1cccc(OCc2nc3ccc(-c4ccnc(N)n4)cc3[nH]2)c1	57*	0	7	0
O=C(NCc1nc(-c2ccccc2)no1)C(c1ccccc1)c1ccccc1	-4	1	-5	0
Cc1ccc(-n2nc3c(c2NC(=O)c2cc([N+](=O)[O-])ccc2Cl)CSC3)c(C)c1	71*	1	16	0
SMILES	TEAD-YAP block	GPR151 ag	MITF primary	FBW7 act
COc1ccc(-c2cc(-c3ccccc3)nc(SC3CC(=O)N(c4ccc(C)cc4)C3=O)c2C#N)cc1 (stereo unspecified)	9	-1	8	0
O=C(/C=C/c1ccco1)Nc1ccccn1	51*	-7	1	-2
CCCNc1nc(-c2ccc(N3CCOCC3)nc2)nc2c1ncn2-c1ccccc1	7	-2	16	0
CCCCNCCOCCOc1ccccc1Cl	7	0	13	0
COc1cc(CN2CCN(Cc3cccc(C)c3)CC2)cc(OC)c1OC	-4	0	42	-1
N#C/C(=C\c1cn(CC(=O)NCc2ccco2)c2ccccc12)C(=O)NC1CCCCCC1	3	0	5	0
